Assay results taken from the supplement of paper PMC6992640.
± gives the standard deviation of the averaged measurements.

Assays:
Assay in all cases: cell viability (% of vehicle); higher = less cytotoxic
HCI01 [1] = cells of a triple-negative basal-like breast cancer xenograft; conditions: 1 µM; 72 h
UCD52 [2] = cells of a triple-negative basal-like breast cancer xenograft; conditions: 1 µM; 72 h
WHIM2 [3] = cells of a triple-negative basal-like breast cancer xenograft; conditions: 1 µM; 72 h
WHIM30 [4] = cells of a triple-negative basal-like breast cancer xenograft; conditions: 1 µM; 72 h
HCI01 [5] = conditions: 10 µM; 72 h
HCI03 = cells of an ER-positive luminal breast cancer xenograft; conditions: 10 µM; 72 h
HCI09 = cells of a triple-negative luminal androgen receptor type breast cancer xenograft; conditions: 10 µM; 72 h
HCI11 = cells of an ER-positive luminal breast cancer xenograft; conditions: 10 µM; 72 h
HCI13 = cells of an ER-positive luminal breast cancer xenograft; conditions: 10 µM; 72 h
HCI16 = cells of a triple-negative basal-like breast cancer xenograft; conditions: 10 µM; 72 h
UCD52 [6] = conditions: 10 µM; 72 h
WHIM2 [7] = conditions: 10 µM; 72 h
WHIM30 [8] = conditions: 10 µM; 72 h

| Structure (SMILES) | cell viability (HCI01 [1]) | cell viability (UCD52 [2]) | cell viability (WHIM2 [3]) | cell viability (WHIM30 [4]) | cell viability (HCI01 [5]) | cell viability (HCI03) | cell viability (HCI09) | cell viability (HCI11) | cell viability (HCI13) | cell viability (HCI16) | cell viability (UCD52 [6]) | cell viability (WHIM2 [7]) | cell viability (WHIM30 [8]) |
| --- | --- | --- | --- | --- | --- | --- | --- | --- | --- | --- | --- | --- | --- |
| CCN(CC)CCNC(=O)c1c(C)[nH]c(C=C2C(=O)Nc3ccc(F)cc32)c1C.O=C(O)CC(O)C(=O)O [Sunitinib malate] | 73.4 | 64.6 | 96 | 69.2 | 37.7 ± 18 | 73.6 | 11.3 ± 0.53 | 111 | 58.1 ± 1.6 | 128 | 15.3 ± 1.1 | 31.7 ± 12 | 41.7 ± 11 |
| COC(=O)C1=C(C)NC(C)=C(C(=O)OCCN(C)Cc2ccccc2)C1c1cccc([N+](=O)[O-])c1.Cl (stereo not given) [Nicardipine HCl] | 108 | 94.4 | 93.5 | 100 | 66 ± 2.2 | 99.9 | 35.5 ± 4.3 | 65.4 | 55.4 ± 8.6 | 126 | 55.37 ± 0.27 | 48.8 ± 8.4 | 80 ± 5.5 |
| CSc1ccc2c(c1)N(CCC1CCCCN1C)c1ccccc1S2.Cl (stereo not given) [Thioridazine HCl] | 87 | 82.5 | 92.4 | 84.7 | 44.9 ± 9.3 | 52.1 | 26.4 ± 1.2 | 88.4 | 55.6 ± 3.4 | 41.4 | 36.8 ± 0.53 | 42.2 ± 10 | 61.9 ± 3.6 |
| COCCOC(=O)C1=C(C)NC(C)=C(C(=O)OCC=Cc2ccccc2)C1c1cccc([N+](=O)[O-])c1 (stereo not given) [Cilnidipine] | 111 | 95.4 | 97.7 | 103 | 93.8 ± 25 | 90.1 | 81.4 ± 20 | 81.7 | 66.6 ± 38 | 54.9 | 84 ± 6.8 | 41.1 ± 16 | 68.7 ± 1.3 |
| Oc1c(Cl)cc(Cl)c2cccnc12 [Chloroxine] | 93.2 | 96.7 | 96.5 | 71.6 | 36.5 ± 3.6 | 56.7 | 28.7 ± 2.7 | 69.7 | 65 ± 15 | 130 | 120 ± 88 | 79.7 ± 55 | 48.9 ± 4.8 |
| Clc1ccc(COC(Cn2ccnc2)c2ccc(Cl)cc2Cl)c(Cl)c1.O=[N+]([O-])O (stereo not given) [Miconazole Nitrate] | 100 | 96.9 | 111 | 95.9 | 32 ± 8.9 | 93.1 | 27.3 ± 7.1 | 79.9 | 56.9 ± 7.8 | 113 | 48.6 ± 5.8 | 37 ± 9.7 | 128 ± 2 |
| COC(=O)C12CCC(C)(C)CC1C1C(=O)C=C3C4(C)C=C(C#N)C(=O)C(C)(C)C4CCC3(C)C1(C)CC2 (stereo not given) [Bardoxolone methyl] | 145 | 60.9 | 59.9 | 65.3 | 28.5 ± 3.9 | 33.9 | 23.1 ± 1.8 | 23.2 | 31.5 ± 3 | 30.4 | 24.6 ± 1 | 34.2 ± 5.5 | 26.8 ± 1.1 |
| COc1cccc2c1C(=O)c1c(O)c3c(c(O)c1C2=O)CC(O)(C(=O)CO)CC3OC1CC(N)C(O)C(C)O1 (stereo not given) [Doxorubicin] | 80.1 | 42.1 | 30.4 | 44.2 | 56.3 ± 15 | 188 | 28.8 ± 3.4 | 49.6 | 176 ± 59 | 60.4 | 24.297 ± 0.024 | 50.6 ± 5.6 | 80.7 ± 5.3 |
| Cl.OC(CNCC(O)C1CCc2cc(F)ccc2O1)C1CCc2cc(F)ccc2O1 (stereo not given) [Nebivolol] | 91.1 | 92.3 | 91.5 | 103 | 75.3 ± 2.5 | 87.2 | 86.8 ± 8.1 | 87.2 | 94.2 ± 18 | 64.9 | 38.43 ± 0.34 | 40.5 ± 9.2 | 81 ± 2.3 |
| COc1cc(C(=O)NS(=O)(=O)c2ccccc2C)ccc1Cc1cn(C)c2ccc(NC(=O)OC3CCCC3)cc12 [Zafirlukast] | 93.6 | 95.3 | 111 | 97.2 | 24.1 ± 0.82 | 87.8 | 22.3 ± 1.4 | 86.4 | 111 ± 2.8 | 106 | 78.7 ± 6.7 | 42.6 ± 1.2 | 116 ± 8.7 |
| Cc1cc(Nc2ncc(Cl)c(Nc3ccccc3S(=O)(=O)C(C)C)n2)c(OC(C)C)cc1C1CCNCC1 | 76.4 | 45.8 | 63.1 | 47.9 | 34.4 ± 7.6 | 37.8 | 17.5 ± 1.3 | 29.3 | 27.6 ± 17 | 44.6 | 24.86 ± 0.13 | 45.5 ± 4.4 | 29.3 ± 1.2 |
| COc1cccc2c1C(=O)c1c(O)c3c(c(O)c1C2=O)C[C@@](O)(C(C)=O)C[C@@H]3O[C@H]1C[C@H](N)[C@H](O)[C@H](C)O1.Cl [Daunorubicin HCl] | 128 | 27.8 | 23.1 | 48 | 32.2 ± 4.8 | 141 | 32.8 ± 8.5 | 31.2 | 41.3 ± 3.9 | 49.9 | 30.4 ± 2.6 | 42.07 ± 0.39 | 44.6 ± 10 |
| Cc1cn(-c2cc(NC(=O)c3ccc(C)c(Nc4nccc(-c5cccnc5)n4)c3)cc(C(F)(F)F)c2)cn1 [Nilotinib(AMN-107)] | 78.2 | 77.5 | 88 | 75.3 | 105 ± 61 | 79.8 | 90.1 ± 21 | 76.6 | 91.3 ± 13 | 92.1 | 47.83 ± 0.22 | 69.1 ± 7.7 | 75 ± 2.3 |
| N.N.O=C([O-])C1(C(=O)[O-])CCC1.[Pt+2] [Carboplatin] | 87.9 | 80.1 | 99.9 | 77 | 82.1 ± 6.4 | 82.7 | 91.7 ± 4 | 86.4 | 86.87 ± 0.21 | 51 | 39.6 ± 6.8 | 84.8 ± 13 | 89 ± 5.5 |
| CNCCC(Oc1cccc2ccccc12)c1cccs1.Cl (stereo not given) [Duloxetine HCl] | 85.4 | 95.4 | 91.1 | 79.7 | 87.3 ± 6.3 | 106 | 55.9 ± 34 | 70.8 | 112 ± 11 | 66.6 | 30.9 ± 1.8 | 38.5 ± 0.71 | 80.9 ± 9.8 |
| CC(=O)c1cc2c(o1)C(=O)c1ccccc1C2=O [Napabucasin] | 30.1 | 29.6 | 50.3 | 33.9 | 54.9 ± 23 | 54.2 | 29.1 ± 9.1 | 21.8 | 46.9 ± 9.2 | 58.7 | 40.3 ± 7.5 | 72.4 ± 12 | 45.1 ± 7.3 |
| Cn1cnc2c(F)c(Nc3ccc(Br)cc3F)c(C(=O)NOCCO)cc21 | 71.6 | 59.9 | 80.7 | 69.9 | 84.1 ± 12 | 90.7 | 65.6 ± 13 | 76.4 | 70.9 ± 7.1 | 79.6 | 59.8 ± 8.5 | 55.2 ± 20 | 106 ± 14 |
| CNC(=O)c1cc(Oc2ccc(NC(=O)Nc3ccc(Cl)c(C(F)(F)F)c3)c(F)c2)ccn1 [Regorafenib] | 103 | 80.7 | 99.6 | 89.9 | 22.5 ± 4.2 | 48 | 13.2 ± 3.8 | 43.5 | 83.1 ± 5.7 | 39.7 | 117 ± 4.5 | 30.6 ± 7.5 | 44.9 ± 1.4 |
| O=C1C=CC=CC1=C1NC(=C2C=CC=CC2=O)N(c2ccc(C(=O)O)cc2)N1 [Deferasirox] | 87.9 | 92 | 92.2 | 98.2 | 65.5 ± 9.3 | 129 | 62 ± 39 | 107 | 62.9 ± 16 | 101 | 77.7 ± 33 | 95.2 ± 25 | 70.1 ± 1.5 |
| CC(C)COc1ccc(CNC(=O)N(Cc2ccc(F)cc2)C2CCN(C)CC2)cc1 [Pimavanserin] | 93.5 | 83.6 | 103 | 88 | 98.1 ± 1.5 | 111 | 56.7 ± 18 | 81 | 171 ± 10 | 87.3 | 46.4 ± 3.1 | 43.7 ± 2.7 | 83.5 ± 3.7 |
| Clc1ccc(C(Cn2ccnc2)OCc2ccsc2Cl)c(Cl)c1 (stereo not given) [Tioconazole] | 98.7 | 104 | 111 | 90.1 | 115 ± 63 | 110 | 40.7 ± 32 | 92.1 | 50.1 ± 3.6 | 119 | 60.2 ± 8.4 | 35.8 ± 5.1 | 100 ± 2.3 |
| CC(NCCCc1cccc(C(F)(F)F)c1)c1cccc2ccccc12 (stereo not given) [Cinacalcet] | 102 | 78.1 | 91.9 | 83.9 | 33.2 ± 2.7 | 34.2 | 17.1 ± 4.2 | 122 | 43.4 ± 3 | 33.5 | 17.3 ± 0.67 | 34.7 ± 8.7 | 35.8 ± 1.6 |
| Cc1ccc(C(=O)N(CCCN)C(c2nc3cc(Cl)ccc3c(=O)n2Cc2ccccc2)C(C)C)cc1 (stereo not given) | 98.7 | 47.7 | 62.5 | 78 | 34.6 ± 0.75 | 41.2 | 22.4 ± 2.7 | 56.8 | 38.3 ± 4 | 45.5 | 122 ± 8.3 | 34.8 ± 0.98 | 39.8 ± 4 |
| CN(C)c1ccc(C(=C2C=CC(=[N+](C)C)C=C2)c2ccc(N(C)C)cc2)cc1.[Cl-] [Crystal Violet] | 74.7 | 61.1 | 51.2 | 40.8 | 28.8 ± 4.1 | 48.9 | 26.9 ± 4.8 | 28.1 | 24.73 ± 0.16 | 56.7 | 29.6 ± 3.3 | 46.7 ± 15 | 36.8 ± 2.2 |
| COc1ccc2c(O[C@H]3CC4C(=O)N(C)CCCC/C=C\[C@H]5C[C@@]5(C(=O)NS(=O)(=O)C5CC5)NC(=O)[C@@H]4C3)cc(-c3nc(C(C)C)cs3)nc2c1C (stereo not given in full) [Simeprevir] | 104 | 90.4 | 106 | 86.7 | 29.8 ± 3.8 | 39.5 | 20.8 ± 2.6 | 72.7 | 38.5 ± 3.4 | 28.7 | 32.64 ± 0.11 | 39 ± 3.6 | 28.5 ± 2.1 |
| CC(Oc1cc(-c2cnn(C3CCNCC3)c2)cnc1N)c1c(Cl)ccc(F)c1Cl [(R)-Crizotinib] | 154 | 67.6 | 106 | 95.7 | 60 ± 23 | 135 | 24.8 ± 3.8 | 89.6 | 141.8 ± 0.89 | 41.9 | 23.1 ± 3.7 | 39.3 ± 3.3 | 125 ± 27 |
| O=C(NC1CCN(CCCCC2(C(=O)NCC(F)(F)F)c3ccccc3-c3ccccc32)CC1)c1ccccc1-c1ccc(C(F)(F)F)cc1 [Lomitapide] | 92.2 | 56.3 | 62.7 | 63.8 | 34.8 ± 7.4 | 49.3 | 26.5 ± 2.4 | 43.7 | 33.8 ± 3.2 | 47.3 | 33 ± 3 | 41 ± 4.1 | 109 ± 5.5 |
| CCCCCOc1ccc(-c2ccc(-c3ccc(C(=O)N[C@H]4C[C@@H](O)[C@@H](O)NC(=O)[C@@H]5[C@@H](O)[C@@H](C)CN5C(=O)[C@H]([C@@H](C)O)NC(=O)[C@H]([C@H](O)[C@@H](O)c5ccc(O)cc5)NC(=O)[C@@H]5C[C@@H](O)CN5C(=O)[C@H]([C@@H](C)O)NC4=O)cc3)cc2)cc1 [Anidulafungin] | 100 | 82.5 | 82.8 | 72.2 | 45 ± 2.3 | 67.5 | 40.3 ± 15 | 92.4 | 58.3 ± 5.8 | 55.2 | 47.7 ± 8.9 | 67.4 ± 5.7 | 112 ± 16 |
| Cc1c(C(=O)NN2CCCCC2)nn(-c2ccc(Cl)cc2Cl)c1-c1ccc(Cl)cc1 [Rimonabant] | 87.4 | 91.1 | 100 | 82.6 | 72.2 ± 38 | 114 | 22.2 ± 6.1 | 87.3 | 74.2 ± 19 | 96.7 | 62.3 ± 10 | 35.9 ± 10 | 68.4 ± 15 |
| C=CC(=O)N1CCC(Oc2cc3c(Nc4ccc(Cl)c(Cl)c4F)ncnc3cc2OC)CC1 [Poziotinib] | 62.3 | 36.5 | 32.9 | 50.7 | 39.4 ± 14 | 48.7 | 47.1 ± 2.5 | 48 | 34.2 ± 4.1 | 66.1 | 44.2 ± 4.5 | 50.5 ± 5.6 | 35.8 ± 10 |
